Counter-ions that a name gives are not always drawn. ± gives the standard deviation of the averaged measurements.

Our source for the growth values is the supplement of paper PMC9262897, “Low-cost anti-mycobacterial drug discovery using engineered E. coli” (Nature Communications, 2022).

The first assay relates to E. coli TESEC Alr+ wild-type control. The assay is described as follows: growth (OD600 after 10 h); higher = more growth (less inhibition). The note with it: compound 0.1 mM; raw OD600 reference: median of DMSO wells 0.49, cell-free background 0.052. How it is done:
(§1)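 TESEC Mtb Alr E. coli (ΔaraC ΔtolC ΔentC Δalr ΔdadX, arabinose-inducible Mtb Alr) or the Alr+ wild-type control strain, grown in defined M9-fructose medium without D-alanine in 96-well plates with Prestwick library compounds at 0.1 mM and 1% DMSO. Low Alr induction is 0.1 µM arabinose and high induction is 10 mM arabinose.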
On to `Clc1ccc(C(c2ccccc2Cl)C(Cl)Cl)cc1` (stereo not given) [Mitotane], for which the growth was found to be 0.403 ± 0.0086.
As to `Cc1nc2ccccn2c(=O)c1CCN1CCC(C(=O)c2ccc(F)cc2)CC1` [Pirenperone], the growth is 0.469 ± 0.013.
Compound `O=c1cc(-c2ccc(O)c(O)c2)oc2cc(O)cc(O)c12` [Luteolin] had a growth of 0.174 ± 0.18.
On the same count and under the same terms, for `CC[N+](C)(C)c1cccc(O)c1` [Edrophonium chloride] the value was 0.437 ± 0.029.
In the case of `CCn1cc(C(=O)O)c(=O)c2cc(F)c(N3CCNC(C)C3)c(F)c21` (stereo not given) [Lomefloxacin hydrochloride], the growth was 0.0513 ± 0.0014.

In a further assay the test system is E. coli TESEC Mtb Alr. Described as above. To be noted: arabinose 100 nM; compound 0.1 mM; raw OD600 reference: median of DMSO wells 0.413, cell-free background 0.052. As for the experimental part: as §1
In turn, `CCCNC(C)(C)COC(=O)c1ccccc1` [Meprylcaine hydrochloride] returned a growth of 0.419 ± 0.0049.
Still for that read-out and setting: for `CN1CCC(=C2c3ccccc3CCc3cccnc32)CC1` [Azatadine maleate] the value was 0.4 ± 0.013; for `CNC(=C[N+](=O)[O-])NCCSCc1csc(CN(C)C)n1` [Nizatidine], 0.408 ± 0.015; for `Fc1ccc(C(c2ccc(F)cc2)N2CCN(C/C=C/c3ccccc3)CC2)cc1` [Flunarizine dihydrochloride], 0.318 ± 0.037.
On the same count and under the same terms, for `CC(C(=O)O)c1cccc(C(=O)c2ccccc2)c1` (stereo not given) [Ketoprofen] the value was 0.428 ± 0.018.
The same measure, in the same setting: for `C1N2CN3CN1CN(C2)C3` [Methenamine] the value was 0.41 ± 0.01; for `Cc1c(N(C)CS(=O)(=O)O)c(=O)n(-c2ccccc2)n1C` [Dipyrone], 0.4104 ± 0.0007; for `Cc1onc(-c2ccccc2)c1-c1ccc(S(N)(=O)=O)cc1` [Valdecoxib], 0.4007 ± 0.0035.
For `O=C(C1CCCCC1)N1CC(=O)N2CCc3ccccc3C2C1` (stereo not given) [Praziquantel], the growth came to 0.382 ± 0.0029.
The same measure, in the same setting: in the case of `Clc1ccc(Cn2c(CN3CCCC3)nc3ccccc32)cc1` [Clemizole hydrochloride] it was 0.406 ± 0.011; in that of `O=C(O)c1ccccc1OP(=O)(O)O` [Fosfosal], 0.405 ± 0.01; in that of `COc1ccc(C2CNC(=O)C2)cc1OC1CCCC1` (stereo not given) [Rolipram], 0.4 ± 0.013.
With `CCC1=C(C)CN(C(=O)NCCc2ccc(S(=O)(=O)NC(=O)N[C@H]3CC[C@H](C)CC3)cc2)C1=O` [Glimepiride], the growth was determined as 0.411 ± 0.0056.
In the case of `CC(=O)Nc1c(I)c(C(=O)N[C@H]2C(O)O[C@H](CO)[C@@H](O)[C@@H]2O)c(I)c(N(C)C(C)=O)c1I` (stereo not given in full) [Metrizamide], the growth came out at 0.403 ± 0.012.
`CN(C(=O)C(Cl)Cl)c1ccc(OC(=O)c2ccco2)cc1` [Diloxanide furoate]: the growth was determined as 0.415 ± 0.016.
In turn, `Cc1c(Cl)cccc1Nc1ccccc1C(=O)O` [Tolfenamic acid] gave a growth of 0.0964 ± 0.065.
For `COc1ccc(C(=O)CC(=O)c2ccc(C(C)(C)C)cc2)cc1` [Avobenzone], the growth was 0.247 ± 0.058.
The same measure, in the same setting: in the case of `NCc1ccccc1CC(=O)N[C@@H]1C(=O)N2C(C(=O)O)=C(CSc3nnnn3CC(=O)O)CS[C@H]12` [Ceforanide] it was 0.108 ± 0.033; in that of `CN(C)CCCN1c2ccccc2CCc2ccccc21` [Imipramine hydrochloride], 0.408 ± 0.0092.
The same measure, in the same setting: in the case of `COc1ccc(-c2cc(=O)c3c(O)cc(O[C@@H]4O[C@H](CO[C@@H]5O[C@@H](C)[C@H](O)[C@@H](O)[C@H]5O)[C@@H](O)[C@H](O)[C@H]4O)cc3o2)cc1O` [Diosmin] it was 0.437 ± 0.026.
In turn, `COC(=O)N/N=C/c1c[n+]([O-])c2ccccc2[n+]1[O-]` [Carbadox] displayed a growth of 0.157 ± 0.013.
Same read-out and setting: for `N=C(N)NC(=O)c1nc(Cl)c(N)nc1N` [Amiloride hydrochloride dihydrate] the value was 0.407 ± 0.014.
The same measure, in the same setting: in the case of `Nc1nc(Cl)nc2c1ncn2[C@H]1C[C@H](O)[C@@H](CO)O1` [Cladribine] it was 0.42 ± 0.0056; in that of `CO[C@@]1(NC(=O)C2SC(=C(C(N)=O)C(=O)O)S2)C(=O)N2C(C(=O)O)=C(CSc3nnnn3C)CS[C@@H]21` (stereo not given in full) [Cefotetan], 0.0461 ± 0.00061; in that of `CC(=O)O[C@H]1C[C@@]2(C)[C@@H](C[C@@H](O)[C@H]3[C@@]4(C)CC[C@@H](O)[C@@H](C)[C@@H]4CC[C@@]32C)/C1=C(\CCC=C(C)C)C(=O)O` [Fusidic acid sodium salt], 0.11 ± 0.0058.
The same measure, in the same setting: for `COc1ccc(CN(CCN(C)C)c2ccccn2)cc1` [Pyrilamine maleate] the value was 0.3958 ± 0.0033; for `C#C[C@]1(O)CC[C@H]2[C@@H]3CCC4=Cc5oncc5C[C@]4(C)[C@H]3CC[C@@]21C` [Danazol], 0.4015 ± 0.0024.
As for `CCN(CC)C(C)CN1c2ccccc2Sc2ccccc21` (stereo not given) [Ethopropazine hydrochloride], the growth was determined as 0.413 ± 0.0094.
Same read-out and setting: in the case of `CCCNC(C)C(=O)Nc1c(C)csc1C(=O)OC` (stereo not given) [Articaine hydrochloride] it was 0.407 ± 0.015; in that of `Cc1ccc(Cl)c(Nc2ccccc2C(=O)O)c1Cl` [Meclofenamic acid sodium salt monohydrate], 0.0708 ± 0.027.
